# Data taken from doi:10.1101/2024.03.05.583629.
# Biological target: pT7_6His-AlfaTag-HOXD13 (human, UniProt P35453 263-343)
# Test: PADIT-seq
# Details: dsDNA, one strand shown
# Sequence of pT7_6His-AlfaTag-HOXD13 (P35453 263-343): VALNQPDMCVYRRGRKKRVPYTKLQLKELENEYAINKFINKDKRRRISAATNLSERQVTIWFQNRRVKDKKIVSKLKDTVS
row,Sequence,binding signal [log2FC]
1,CTCGAGGATATCAAGATCTGGCCTCGGCATTTTATCCGGAACCTCTAGCTAGCCGACTCACTATAGGGATAATCGCCCTGAGCAAAGACC,1.17 ± 0.0736
2,CTCGAGGATATCAAGATCTGGCCTCGGCGATTTAAAAGGAACCTCTAGCTAGCCGACTCACTATAGGGATAATCGCCCTGAGCAAAGACC,2.1 ± 0.071
3,CTCGAGGATATCAAGATCTGGCCTCGGCGTTTTAGAAGGAACCTCTAGCTAGCCGACTCACTATAGGGATAATCGCCCTGAGCAAAGACC,0.37 ± 0.103
4,CTCGAGGATATCAAGATCTGGCCTCGGCATTTTAAACGGAACCTCTAGCTAGCCGACTCACTATAGGGATAATCGCCCTGAGCAAAGACC,1.29 ± 0.0911
5,CTCGAGGATATCAAGATCTGGCCTCGGCTTTTTATGGGGAACCTCTAGCTAGCCGACTCACTATAGGGATAATCGCCCTGAGCAAAGACC,3.53 ± 0.0874
6,CTCGAGGATATCAAGATCTGGCCTCGGCAGCCTAAAAGGAACCTCTAGCTAGCCGACTCACTATAGGGATAATCGCCCTGAGCAAAGACC,-0.607 ± 0.118
7,CTCGAGGATATCAAGATCTGGCCTCGGCATTTTATTCGGAACCTCTAGCTAGCCGACTCACTATAGGGATAATCGCCCTGAGCAAAGACC,1.83 ± 0.0742
8,CTCGAGGATATCAAGATCTGGCCTCGGCCGCACCCGCGGAACCTCTAGCTAGCCGACTCACTATAGGGATAATCGCCCTGAGCAAAGACC,-1.02 ± 0.126
9,CTCGAGGATATCAAGATCTGGCCTCGGCCGCCCAAAGGGAACCTCTAGCTAGCCGACTCACTATAGGGATAATCGCCCTGAGCAAAGACC,-0.802 ± 0.123
10,CTCGAGGATATCAAGATCTGGCCTCGGCAGTCCACGCGGAACCTCTAGCTAGCCGACTCACTATAGGGATAATCGCCCTGAGCAAAGACC,-0.993 ± 0.114
